Results reported in ChEMBL document CHEMBL3988442, “University of Dundee, Small-Polar-MMV Screening Library” (2021).

Target: AMP-activated protein kinase, AMPK (Homo sapiens) (UniProt P54646+O43741+P54619+Q9UGJ0+Q9Y478+Q13131+Q9UGI9)
Assay: AMP-dependent Kinase enzyme assay. An in vitro enzyme assay that detects ADP turnover that is directly proportional to AMPK activity. This uses naive AMPK that is activated during the assay with MK-8722
Assay type: functional
Set-up: scale not given: direction of the effect not stated beside the values
Conditions: 30 µM

Compound | Percent Effect [%]
Cc1ccc(-c2noc(Cn3nc(C(N)=O)ccc3=O)n2)cc1 | 5.62
Cc1cc(N2CCC3(CCCN(CCO)C3=O)C2)nc2ccccc12 (configuration not stated) | 9.84
O=C(CCn1ccnc1)N1CC[C@H](Oc2cccc(F)c2)[C@@H](O)CC1 | -2.81
CC(C)(C)c1cn2c(n1)C(CNCc1cnn3ccccc13)CCC2 (configuration not stated) | -1.22
CNC(=O)C(c1cccc(Cl)c1)C(C)C (configuration not stated) | -6.65
C[C@@H]1CN(C(=O)C2(Cn3cccn3)CC2)C[C@@]1(O)C1CCC1 | 5.58
Cc1cc(C)c(-n2cccn2)c(CN2CCOCC(CN(C)C)C2)c1 (configuration not stated) | -0.542
Cc1noc(CCNC(=O)C2CSCN2C(=O)C2CCCC2)n1 (configuration not stated) | 3.34
Cc1cc(=O)n2nc(Oc3ccc(F)c(F)c3)sc2n1 | -9.97
CCc1ncc(C(=O)NCCN2CCNC2=O)cn1 | 0.385
COc1cc(Cl)cc(CN2CCCC(N3CCOCC3)C2)c1OC (configuration not stated) | 4.12
Cc1cc(C)cc(NCCC(=O)NCc2cccnc2N(C)C)c1 | -2.62
Cc1ccc(Oc2ncccc2CNC(=O)C2COC(=O)N2)c(F)c1F (configuration not stated) | 3.47
CC(=O)c1ccc(-c2cnn(CC(=O)Nc3cc(C)nn3C)c2)nc1 | 0.263
CC(c1nc(-c2ccccc2)no1)N1CCc2c(ncn2C2CC2)C1 (configuration not stated) | 10.5
COc1cc(C(=O)O)ccc1OCC(=O)NCCc1ccccc1 | 2.55
CN1CCOC(CNCC(=O)NCCC2=CCCCC2)C1 (configuration not stated) | -9.7
CO[C@@H]1CC[C@@H](NC(=O)CCc2ccc(Cl)cc2)[C@H]1O | 8.1
Fc1cccc(-c2n[nH]cc2-c2nc(CN3CCOCC3)no2)c1 | 5.95
COCC(=O)NCc1ccc(-c2ncncc2C(=O)N(C)C)cc1 | 5.99
CCc1nnc(CN2CCc3ccc(S(N)(=O)=O)cc32)o1 | 5.08

Compound | Percent Effect [%]
Cc1ccccc1CCC1CCCN(C(=O)Cc2cc(=O)[nH]c(N)n2)C1 (configuration not stated) | -3.84
COc1cccc2c1CCCCN2C(=O)c1oc(C)nc1C | 5.74
CCC(C(=O)NC1(CN2CCOCC2)CCCC1)n1cccn1 (configuration not stated) | 5.49
COc1cccc(CC(=O)N2CCc3ncnc(NCCO)c3CC2)c1 | -1.01
CN1CC(C(=O)NCCc2ccc(F)c(Br)c2)CC1=O (configuration not stated) | 5.17
Cc1noc(C)c1C(=O)N1CCC(n2cccn2)CC1 | -9.16
Cc1nn(C)c(C)c1C1COCCN1C(=O)CC(C)(C)C (configuration not stated) | -3.31
Cc1ccc2nc(CNCCCOc3ccccc3)cc(O)c2c1 | 2.49
COc1cccc([C@@]2(O)CC[C@@H]3CN(C(=O)c4ccn(C)n4)C[C@@H]32)c1 | 12.3
CN(Cc1cc[nH]n1)C(=O)c1ccc2c(c1)nc(N1CC[C@H](O)C1)n2C | 19.9
CN(C)C(CNC(=O)c1ccnc(-n2cncn2)c1)c1ccccc1 (configuration not stated) | -0.565
CC(C)c1ccc(/C=C/CC(=O)NC2CCN(C(N)=O)CC2)cc1 | -2.39
O=C(Cn1cccnc1=O)NCc1cccnc1OCC(F)(F)F | 0.146
COCc1nn(Cc2ccc(Cl)s2)c(=O)o1 | 6.29
CCn1cc(S(=O)(=O)Nc2ccc3[nH]c(C4CCC4)nc3c2)cn1 | 2.5
O=C(C1CC(c2ccccc2)=NO1)N1CCCCc2ccccc21 (configuration not stated) | 4.65
N#Cc1cccnc1NCCc1cc(F)cc2c1OCOC2 | 22.2
COCCN(C)C[C@@H]1CN(c2nc(C)cc(C)n2)C[C@@H]1CO | 2.16
CCOC(=O)c1ccc(S(=O)(=O)NCC(CC)N2CCCC2)cc1 (configuration not stated) | -6.04
CC1(C)COCCN1C(=O)Cc1cc(Cl)c2c(c1)OCCO2 | 10.7
CC(C(=O)Nc1cccc(C(F)(F)F)c1)N(C)CCN1CCOCC1 (configuration not stated) | 8.76

Compound | Percent Effect [%]
CC(C)c1cc(NC(=O)Cn2ccc(=O)c3ccccc32)[nH]n1 | 4.99
CCN1CC2(CCN(CC3CCCO3)CC2)OC1=O (configuration not stated) | -9.49
O=C1CSCN1Cc1nc(-c2ccc(N3CCCCC3)cc2)no1 | 2.39
CCCC(C#N)NC(=O)c1sccc1CC (configuration not stated) | 6.7
Cc1ccccc1Cn1cnc2oc(C)c(C(=O)O)c2c1=O | 9.55
Cc1cc(-c2n[nH]c3c2CN(S(=O)(=O)c2ccsc2)CC3)c(C)o1 | 4.26
Cc1ccc(-c2nc(CN3CCOCC3)no2)cc1N1CCNC1=O | 7.88
CNC(=O)CNC(=O)NCc1cc2c(s1)CCC(C)(C)C2 | -2.89
CCC1COCCN1C(=O)NCc1nccn1CC(C)C (configuration not stated) | -3.83
CN(C)C(=O)CN1CCN(c2cc(N3CCCC3CO)ncn2)CC1 (configuration not stated) | -0.698
Cc1ccnc(NC(=O)c2ccc(C)o2)c1 | 9.16
CSc1ccccc1NC(=O)c1ccc(N2CCOCC2)nn1 | -1.6
Cc1ccc(-c2nnn(CCN3C(=O)CCC3=O)n2)cc1 | -8.21
CC(=O)N1CCc2c(nc(N(C)C)nc2NCCCn2ccnc2)C1 | 2.43
O=C(c1cccnc1O)N1CCC2(CCCO2)CC1 | 0.948
CN(CCSc1nncn1C(C)(C)C)c1ccccc1 | 16.1
CCc1nc(C)c(CC(=O)N2CCC3(CC2)OCCCC3O)c(=O)[nH]1 (configuration not stated) | 2.99
CC(C)c1cc(C2CCN(C(=O)Cn3nc4ccccc4n3)CC2)[nH]n1 | 13.1
CC(C)(O)CCc1cccc(C(=O)NCc2cnn3cccnc23)c1 | -0.643
O=C(c1ccc2[nH]cnc2c1)N1CCC(Oc2ccccn2)CC1 | 3.35
CC(C)c1nnc(C2CCN(CC(=O)Nc3cccnc3)CC2)o1 | -5.27

Compound | Percent Effect [%]
Cc1nnc(SCCCNc2cc(C3CC3)ncn2)s1 | 15.2
CN(CCCOc1ccccc1Cl)C(=O)CN1C(=O)CCNC1=O | 7.42
CCOCCC(=O)Nc1cccc(Cl)c1C(N)=O | 1.82
O=C(Nc1ccc2c(c1)C(=O)NC2=O)c1cccs1 | 16.2
O=C(Nc1cccc(F)c1)NC1CCN(Cc2ccncc2)CC1 | 1.71
Cn1ccc(N2CCCC(NC(=O)c3ccc(Cl)o3)C2=O)n1 (configuration not stated) | 3.82
O=C1NCCN(Cc2cccnc2)C1CC(=O)N1CCc2n[nH]cc2C1 (configuration not stated) | -26.7
CCc1ccccc1Nc1noc2c1CN(C(=O)c1ccn(C)n1)CC2 | -1.29
CC(C(=O)NC1(C#N)CCCCC1)N1CCc2c(ncn2C)C1 (configuration not stated) | -9.22
CNS(=O)(=O)CC(=O)N(C1CCCC1)C1CC1 | -3.58
Cn1cc(N2CCN(c3ccc(C#N)cc3F)CC2=O)cn1 | 0.0438
CCC(=O)Nc1ccc(F)cc1OC | -10.1
CCc1nnc(CNC(=O)CCC2CCCCN2C)s1 (configuration not stated) | -10.9
CCOC(=O)NC1CCCN(c2cncc(Br)c2)C1 (configuration not stated) | 15.7
O=C(C1CCCN(c2nc3ccccc3cc2CO)C1)N1CCCC1 (configuration not stated) | 9.42
Cc1nn(C)c(C)c1C1CCCN1CC(=O)N(C)c1nccs1 (configuration not stated) | 10.2
O=C(CCC1CCCO1)NCCCO (configuration not stated) | -4.81
Cc1cc(C[S+]([O-])Cc2ccccc2F)no1 (configuration not stated) | 13.9
CCOc1ccc(C(=O)NC2CC2)cc1C | 4.59
